# High-throughput results from PubChem BioAssay.
# HIV TAR-Tat: HIV-1 TAR-Tat binding disruption; HIV-1 TAR RNA, Tat peptide displacement FRET; active compounds read high; z-score (test concentration not listed); actives 0.6% (n = 100,000); active means z-score of 3 or more in at least 2 runs
# CDC25B CDK2 inh: human CDC25B-CDK2/CyclinA binding inhibition | P30305+P24941 | HTRF CDC25B-CDK2/CyclinA binding, anti-His/anti-Flag; active compounds read high | z-score (concentration not given with the values) | actives 0.72% (n = 94,000) | AID 1259370; in the data active means z-score above about 3.2
# Hits are given with their value; – = inactive; · = no result given. Rows were chosen to be rich in hits. Some 0.9% of all compounds tested hit in one or more screens of this group.
SMILES,HIV TAR-Tat,CDC25B CDK2 inh
O=C1NC(c2cccc(O)c2)c2c1n[nH]c2-c1ccco1 (centres undefined),–,–
CCOc1ccccc1-n1nnc(-c2nc(-c3ccccc3Cl)no2)c1N,–,·
CCOC(=O)c1oc2ccc3nc(N(C)C)sc3c2c1C,–,–
CCCCC(=O)Nc1nc2nc(C)c(C)c(=O)n2[nH]1,–,–
O=C(O)c1ccccc1Nc1cccc2c1C(=O)c1cccc(Nc3ccccc3C(=O)O)c1C2=O,19.1,·
Cc1ccc([C@@H]2Nc3c(F)cccc3[C@@H]3C=CC[C@@H]32)cc1,·,–
Cc1cccc2cc3c(nc12)N(C(=O)C(C)(C)C)CC3,–,–
COc1cccc(-c2nc3c(c(=O)[nH]2)Cc2ccccc2O3)c1O,–,–
O=C(O)c1cc2ccccc2nc1-c1ccco1,35,–
COCCc1nn2c(=O)cc(COC(=O)c3ccc(C)cc3)nc2s1,–,·
COc1ccccc1C1Nc2cccc3cccc(c23)N1,–,–
CCOCc1cc(=O)[nH]c(SCc2ccccc2)n1,–,–
CC1CCC(NC(=O)C2(C)Cn3c(cc4occc43)C(=O)N2CCN2CCOCC2)CC1 (centres undefined),–,·
CCn1c2ccccc2c2cc(CN3CCN(S(C)(=O)=O)CC3)ccc21,–,–
O=C1c2cccc(O)c2C(=O)c2c(O)cc(CO)cc21,6.2,·
CC(=O)N1N=C(c2cccs2)OC12CCCCC2,·,–
Cc1ccc(CSc2nc3c(c(=O)[nH]2)C(c2cc(C)ccc2C)CC(=O)N3)cc1 (centres undefined),–,–
Cc1ccc(-c2coc(-c3ccc(NS(=O)(=O)c4ccc(N5CCCC5=O)cc4)cc3)n2)c(C)c1,–,·
O=C(CCc1nc(-c2ccco2)no1)Nc1ccncc1,–,–
CC(C)c1ccc(C2CC(=O)N3CN(Cc4ccccc4)CSC3=C2C#N)cc1 (centres undefined),–,5.02
CCc1nnc2c(NCCC3=CCCCC3)nc3ccccc3n12,–,·
CSc1ccccc1C(=O)c1ccccc1C(=O)O,·,–
CC(=O)Nc1ncc2c(n1)CC(c1ccco1)CC2=O (centres undefined),–,–
COc1cccc(-c2cc(C(=O)O)c3c(-c4ccc(Br)cc4)[nH]nc3n2)c1,–,·
COc1ccc(Br)cc1C1C(C#N)=C(N)Oc2cc(O)ccc21 (centres undefined),–,–
SMILES,HIV TAR-Tat,CDC25B CDK2 inh
Nc1ccc(N2CCn3c(nc4ccccc43)C2)cc1,–,13.1
O=C(NCc1ccc(S(=O)(=O)N2CCOCC2)s1)c1cnccn1,–,·
N#CC1=C2SCN(C3CCCCC3)CN2C(=O)CC1c1ccc(Cl)cc1 (centres undefined),–,–
COc1cc(OC)c(C2Nc3cccc4cccc(c34)N2)c(OC)c1,–,–
Fc1ccccc1-c1nc(-c2ccccn2)no1,·,–
CC1CCC2C(=O)N(c3ccc(Br)cc3)C(=O)C2C1 (centres undefined),–,–
Cc1nc(-c2ccccc2)sc1C(=O)Nc1sc2c(c1C#N)CCC2,16.7,–
COC(=O)c1sccc1NC(=O)Cc1cccs1,·,–
Cn1c(CSC2CN(C(c3ccccc3)c3ccccc3)C2)n[nH]c1=S,·,13.3
O=c1cc(-c2ccccc2)oc2cc(O)c(O)cc12,29,·
O=C1c2ccccc2-c2onc3c(N4CCOCC4)cc(Nc4ccc(F)cc4)c1c23,–,12.7
COc1ccc(-c2nnc(SCc3cc(=O)n4c5c(sc4n3)CCCC5)o2)cc1OC,–,–
Cc1cc2oc(C(=O)Nc3sc4c(c3C(=O)NCc3ccco3)CCC4)cc(=O)c2cc1C,11.6,6.56
COc1cccc(C2N3CC4(C)CN2CC(c2ccccc2)(C3)C4=O)c1O (centres undefined),4.2,–
COc1cc(C)c(S(=O)(=O)N2CCN(c3cc(N(C)C)nc(C)n3)CC2)cc1C,–,–
O=C1Cc2cc(S(=O)(=O)NCc3ccccc3)ccc2N1,–,·
O=C(Nc1nnc(SCc2nc3ccccc3[nH]c2=O)s1)c1ccccc1Cl,–,·
CNC(=O)c1cc(=O)n(CC(=O)Nc2sc3c(c2C(=O)OC)CCC3)c2ccccc12,8.29,·
CCOc1cc(C2CC(=O)N3CN(C4CCCCC4)CSC3=C2C#N)ccc1O (centres undefined),–,3.4
O=C(C1CCCN(c2nnc(-n3cccc3)s2)C1)N1CCc2ccccc2C1 (centres undefined),–,·
O=c1[nH]c2ccc(Nc3cc(N4CCCC4)ncn3)cc2[nH]1,–,–
CCOc1cc(C2C3=C(CCCC3=O)N(C)C3=C2C(=O)CCC3)cc(Cl)c1O,–,–
COC(=O)c1c(NC(=O)c2ccccc2C(=O)O)sc2c1CCC2,–,–
Nc1nc2c(s1)c(=O)[nH]c(=O)n2-c1ccccc1Cl,–,–
CN(C)c1nc(OCCNC(=O)Nc2cccc(Cl)c2)nc(N2CCOCC2)n1,–,–
SMILES,HIV TAR-Tat,CDC25B CDK2 inh
Cc1cc(-c2ccc(S(=O)(=O)N3CCN(c4cccc(Cl)c4)CC3)s2)on1,–,·
CCc1ccc(C(c2ccc(CC)o2)c2cc3c(cc2[N+](=O)[O-])OCCO3)o1,·,4.4
N#CC1=C2SCN(C3CCCCC3)CN2C(=O)CC1c1cccc2ccccc12 (centres undefined),–,4.16
CC1CCC(NC(=O)C2(C)Cn3c(cc4occc43)C(=O)N2C2CCCCC2)CC1 (centres undefined),5.4,·
Cc1ccc(-n2nc3ccc(N)cc3n2)cc1Cl,–,–
O=C(COCc1cc(-c2cccs2)on1)Nc1ccccc1Br,10,·
Cc1ccc(-c2cc(C(=O)O)c3c(-c4ccccc4)[nH]nc3n2)cc1,–,·
O=C(C1CCCN(S(=O)(=O)N2CCCCC2)C1)N1CCN(c2ccccc2)CC1 (centres undefined),14.7,·
CCOC(=O)c1ccc(N2CSC3=C(C#N)C(c4ccc(C)cc4)CC(=O)N3C2)cc1 (centres undefined),–,6.13
COc1ccc(C2OC(c3cc(C4CC4)nc4ccccc34)=NN2C(C)=O)c(OC)c1 (centres undefined),9.2,·
CCCS(=O)(=O)N1CCCC1c1cc(C)no1 (centres undefined),–,·
CN1CCN(C(=O)CCc2nc(CS(=O)(=O)c3ccccc3)no2)CC1,–,·
N#CC1=C2SCN(c3ccccc3F)CN2C(=O)CC1c1cccc(F)c1 (centres undefined),–,6.6
COC(=O)c1ccc(C2Nc3ccc(OC)cc3C3C=CCC32)cc1 (centres undefined),–,–
CCN(CC)CCCC(C)Nc1ncnc2c1cnn2C (centres undefined),–,·
O=c1[nH]cnc2nn(-c3ccccc3)cc12,4,–
COc1ccc(Cn2cc3c(-c4ccccc4)nnc-3c3cc4c(cc32)OCCO4)cc1,–,7.36
Cc1ccc(S(=O)(=O)NNC2CS(=O)(=O)c3ccccc32)cc1 (centres undefined),·,–
Cc1sc2ncn(CC(=O)N3CCCCC3C)c(=O)c2c1S(=O)(=O)N1CCN(C)CC1 (centres undefined),·,16.5
CCC(C(=O)Nc1cccc(Cl)c1)n1nc(C)c2sc3ccccc3c2c1=O (centres undefined),12.6,–
Cn1c(=O)c2cc3cc(Cl)ccc3nc2c2c(=O)n(-c3ccccc3)c(=O)n(-c3ccccc3)c21,·,–
